Laboratory results published in the antibiotic and cytotoxicity screens of Wong et al. (2023).
Out of some 39,000 compounds screened, about 3,300 (8.5%) were called active. Only a selection was taken, and actives are over-represented in it overall.

Each compound was assayed on HepG2 (assay: cytotoxicity call (relative viability < 0.9)). Conditions: 10 µM.

| SMILES | cytotoxicity call |
| --- | --- |
| C[C@H]1CN([C@@H](C)CO)C(=O)Cc2cc(NC(=O)Nc3cccc4ccccc34)ccc2O[C@H]1CN(C)Cc1ccccc1 | inactive |
| C[C@@H]1CN([C@@H](C)CO)C(=O)Cc2cc(NC(=O)Nc3ccc(F)cc3)ccc2O[C@H]1CN(C)Cc1ccc(C(F)(F)F)cc1 | active |
| CCOC(=O)[C@H]1CSCCN1 | inactive |
| COc1ccc(NC(=O)N(C)C[C@@H]2Oc3c(NC(=O)c4cc(C)nn4C)cccc3C(=O)N([C@@H](C)CO)C[C@H]2C)cc1 | inactive |
| COc1ccccc1C#Cc1ccc2c(c1)O[C@H](CN(C)Cc1cccnc1)[C@@H](C)CN([C@H](C)CO)S2(=O)=O | active |
| C[C@@H]1CCCCO[C@H](CN(C)Cc2ccc(Cl)c(Cl)c2)[C@H](C)CN([C@@H](C)CO)C(=O)c2cc(NC(=O)NC3CCCCC3)ccc2O1 | inactive |
| C#CC1(O)CCC2C3CCc4cc(OC)ccc4C3CCC21C (centres undefined) | active |
| C[C@@H]1CN([C@H](C)CO)C(=O)Cc2cc(NC(=O)CCCCCC(=O)Nc3ccccc3N)ccc2O[C@H]1CN(C)S(=O)(=O)c1cn(C)cn1 | inactive |
| COc1ccc(CN(C)C[C@@H]2OCCCC[C@@H](C)Oc3ccc(NC(=O)Nc4c(C)noc4C)cc3C(=O)N([C@@H](C)CO)C[C@@H]2C)cc1 | inactive |
| COc1ccc2c3c([nH]c2c1)[C@@H](CO)N(C[C@]13CN(Cc2nccs2)C1)S(=O)(=O)c1ccc(cc1)C | inactive |
| C[C@H](CO)N1C[C@H](C)[C@@H](CN(C)C(=O)c2cnccn2)Oc2cc(C#CCC3CCCC3)ccc2S1(=O)=O | active |
| C[C@@H]1CCCCO[C@@H](CN(C)Cc2ccccc2)[C@H](C)CN([C@H](C)CO)C(=O)c2cc(NC(=O)Nc3ccc(C(F)(F)F)cc3)ccc2O1 | active |
| CC(C)NC(=O)N[C@H]1C=C[C@@H](CC(=O)NCCCN(C)C)O[C@@H]1CO | inactive |
| Cc1noc(C)c1S(=O)(=O)Nc1ccc2c(c1)CC(=O)N([C@@H](C)CO)C[C@@H](C)[C@H](CN(C)Cc1ccccc1)O2 | inactive |
| CN(C)CCCNC(=O)C[C@H]1CC[C@H]2[C@H](COc3ccc(NC(=O)NC4CCCC4)cc3C(=O)N2C)O1 | inactive |
| O=C(O)c1ccc(/C2=C3\C=CC(=N3)/C(c3ccc(C(=O)O)cc3)=c3/cc/c4[n]3[Mn+][n]3c2ccc3/C(c2ccc(C(=O)O)cc2)=C2/C=CC(=N2)\C=4c2ccc(C(=O)O)cc2)cc1 | inactive |
| C[C@H](CO)N1C[C@H](C)[C@@H](CN(C)C(=O)Nc2ccc(F)cc2)Oc2ccc(NC(=O)Nc3ccc(C(F)(F)F)cc3)cc2C1=O | inactive |
| C/C=C/c1ccc2c(c1)O[C@H](CN(C)S(=O)(=O)c1ccccc1OC)[C@@H](C)CN([C@H](C)CO)S2(=O)=O | inactive |
| CN(C)CC(=O)N[C@@H]1CC[C@@H](CCNS(=O)(=O)c2ccccc2)O[C@@H]1CO | active |
| C[C@H](CO)N1C[C@H](C)[C@@H](CN(C)S(=O)(=O)c2ccccc2)Oc2ccc(NS(=O)(=O)c3cn(C)cn3)cc2C1=O | inactive |
| C[C@@H]1CN([C@@H](C)CO)C(=O)c2cccc(NC(=O)Nc3ccc4c(c3)OCO4)c2O[C@@H]1CN(C)Cc1ccc(Oc2ccccc2)cc1 | inactive |
| COc1ccc([C@@H]([C@H](Cc2ccccc2)OC(C)=O)N2C[C@@H](CC(=O)N(C)C)[C@@H]3C(=NO[C@H]3c3ccccc3)[C@@H]2Cc2ccccc2)cc1 | inactive |
| C[C@@H]1CCCCO[C@H](CN(C)CC2CC2)[C@@H](C)CN([C@H](C)CO)C(=O)c2cc(NC(=O)Nc3ccc(F)cc3)ccc2O1 | inactive |
| CCN1CCN(c2ccc(Nc3cc(N(C)C(=O)Nc4c(Cl)c(OC)cc(OC)c4Cl)ncn3)cc2)CC1 | active |
| Cc1noc(N)c1C(=O)O | inactive |

| SMILES | cytotoxicity call |
| --- | --- |
| C[C@H](CO)N1C[C@H](C)[C@H](CN(C)C(=O)CN(C)C)Oc2cc(C#Cc3ccc(F)cc3)ccc2S1(=O)=O | inactive |
| Cc1ccc(S(=O)(=O)Nc2ccc3c(c2)CC(=O)N([C@H](C)CO)C[C@H](C)[C@@H](CN(C)Cc2ccc(C(F)(F)F)cc2)O3)cc1 | inactive |
| C[C@@H]1CN([C@@H](C)CO)C(=O)c2cc(C#CCN(C)C)cnc2O[C@H]1CN(C)Cc1ccc(C(=O)O)cc1 | inactive |
| COc1ccc(NC(=O)Nc2ccc3c(c2)C(=O)N([C@H](C)CO)C[C@H](C)[C@@H](CN(C)Cc2ccc(-c4ccccc4)cc2)O3)cc1 | inactive |
| C[C@@H]1CCCCO[C@@H](CN(C)Cc2ccc(C(F)(F)F)cc2)[C@H](C)CN([C@H](C)CO)C(=O)c2cc(NC(=O)Cc3ccccc3)ccc2O1 | inactive |
| C[C@@H]1CN([C@H](C)CO)C(=O)c2cc(NC(=O)Nc3cccc4ccccc34)ccc2O[C@H]1CN(C)Cc1ccc(C(=O)Nc2ccccc2N)cc1 | inactive |
| O=C(CCCCCCC(=O)Nc1ccc([C@H]2O[C@@H](CSc3ccccn3)C[C@H](c3ccccc3)O2)cc1)NO | inactive |
| C[C@H](CO)N1C[C@H](C)[C@@H](CN(C)Cc2ccc(Cl)c(Cl)c2)Oc2ccc(NC(=O)CCCCCC(=O)Nc3ccccc3N)cc2CC1=O | inactive |
| O=C(Nc1ccccc1)c1ccccc1O | active |
| CC(C)CCCC(C)C1CCC2C3CCC4CC(O)CCC4(C)C3CCC12C (stereo not drawn) [5alpha-CHOLESTANOL ] | inactive |
| CCn1c(N)nc2c1c(=O)[nH]c(=O)n2C | inactive |
| COc1ccc(CN(C)C[C@H]2Oc3ccc(NC(=O)CCCN(C)C)cc3C(=O)N([C@H](C)CO)C[C@H]2C)cc1 | inactive |
| CN(C)CCCCNC(=O)[C@@H]1C[C@@H]2C(=O)N[C@@H](CCCCN)C(=O)N2[C@@H]1c1ccc(O)cc1 | inactive |
| CCc1nn(C)c2c(=O)c(=O)c2n(C)[nH]1 | inactive |
| Cc1csc2sc(COC(=O)Nc3ccccc3)c(C)c12 | inactive |
| C[C@@H]1CN([C@H](C)CO)C(=O)c2cc(NC(=O)Cn3cnnn3)ccc2O[C@H]1CN(C)Cc1ccc(C(=O)O)cc1 | inactive |
| C[C@@H]1CN([C@H](C)CO)C(=O)c2cc(C#Cc3ccccc3)cnc2O[C@@H]1CN(C)C(=O)CCN1CCCCC1 | inactive |
| FC(F)(F)c1ccccc1-c1ncc(-c2ccccc2)o1 | inactive |
| Cc1noc(C)c1S(=O)(=O)Nc1ccc2c(c1)C(=O)N([C@@H](C)CO)C[C@@H](C)[C@H](CN(C)C(=O)Nc1cccc3ccccc13)OCCCC[C@H](C)O2 | inactive |
| C[C@@H]1CCCCO[C@H](CN(C)C(=O)Nc2cccc3ccccc23)[C@@H](C)CN([C@@H](C)CO)C(=O)c2cc(N(C)C)ccc2O1 | inactive |
| COc1ccc2c(c(Br)c(C(=O)O)n2CCCOc2cccc3ccccc23)c1-c1ccccc1C | inactive |
| Cc1noc(C)c1S(=O)(=O)Nc1ccc2c(c1)C(=O)N([C@H](C)CO)C[C@H](C)[C@H](CN(C)S(=O)(=O)c1ccccc1)O2 | inactive |
| CNC[C@@H]1Oc2ccc(NC(=O)CCN3CCOCC3)cc2CC(=O)N([C@H](C)CO)C[C@H]1C | inactive |
| COCC(=O)Nc1ccc2c(c1)C(=O)N(C)C[C@@H](OC)[C@H](C)CN(Cc1ccccc1F)[C@H](C)CO2 | inactive |
